Assay results: the supplement of paper PMC9948646

The molecules below were run on gramicidin D channels in DC22:1PC lipid vesicles (bilayer-modifying potency) (assay: initial Tl+ fluorescence quench rate relative to no-drug control (NormRate, gramicidin monomer-dimer shift) (ratio (fold of control)); higher = stronger bilayer-modifying effect (equilibrium shifted toward conducting dimers), active = 1.5 or more). Settings: 10 µM; lipid concentration 50 µM; temperature: 25 °C.
Method: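 Stopped-flow fluorescence quench assay: ANTS-loaded DC22:1PC large unilamellar vesicles doped with gramicidin D (1:2000), 50 µM lipid, equilibrated 10 min with 10 µM drug (0.1% DMSO), mixed with Tl+ quench buffer at 25°C. Initial quench rate (Tl+ influx) was fitted with a modified stretched exponential and normalised to the no-drug control rate (NormRate); duplicates from two independent LUV preparations (triplicates for 7 drugs).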

Initial Tl+ fluorescence quench rate, inactive:
O=C(Nc1ccc(N2CCNCC2)nc1)c1oc(-c2ccccc2)nc1C(F)(F)F 1.47, O=C(c1cc2ccccc2o1)N1CCN(Cc2ccc3c(c2)OCO3)CC1 1.08, Cc1[nH]c2cc(F)cc(F)c2c(=O)c1-c1ccc(Oc2ccc(OC(F)(F)F)cc2)cc1 1.11, Cc1nn2c(=O)c3c([nH]c2c1-c1ccc(Cl)cc1)CCCC3 1.13, COc1ccc2nc(C)cc(OCC(=O)NCc3ccccc3)c2c1 1.06, Clc1ccc(CN2CCN(C3=NCCN3)CC2)cc1Cl 1.2, [H]/N=C(\N)N[C@H]1[C@@H](O)[C@@H](O)[C@H](O[C@H]2O[C@H](C)[C@](O)(C=O)[C@H]2O[C@H]2O[C@@H](CO)[C@@H](O)[C@@H](O)[C@@H]2NC)[C@@H](N/C(N)=N/[H])[C@H]1O 1.05, c1ccc(C[C@@H]2CN(c3nccc(Oc4ccc(-n5ccnc5)cc4)n3)CCN2)cc1 1.26, CS(=O)(=O)N1CCC(Cn2nc(Cc3cccc4ccccc34)c3c(N)ncnc32)CC1 1.47, CNCC[C@H](Oc1ccc(C(F)(F)F)cc1)c1ccccc1 1.41, CC(C)c1ncc(-c2ccncc2)c([C@H]2CC[C@H](CNC(=O)c3cccnc3)CC2)n1 1.02, CC(C)(C)n1nc(-c2ccccc2)c2c(N)ncnc21 1.03, CCOc1ccc2cc(-c3nn(C(C)(C)C)c(N)c3C(N)=O)cnc2c1 1.21, CC[C@H](CO)NCCN[C@H](CC)CO 1.02, C[C@@H](Oc1ccccc1)C(=O)Nc1nc(-c2ccccn2)cs1 1.29, CCCn1c(CNc2ccccc2O)nc2ccccc21 1.05, COc1cc2ncnc(NC3CCN(Cc4ccccc4)CC3)c2cc1OC 1.04, CN1CCN(c2cc(-c3ccc(F)cc3)nc(-c3ccncc3)n2)CC1 1.18, [H]/N=C(\N)c1ccc(OCCCCCOc2ccc(/C(N)=N\[H])cc2)cc1 1.02, NCCC[C@](N)(C(=O)O)C(F)F 1.07, O=C(c1ccc(F)cc1)N(CCNc1ccccc1)c1ccccc1 1.36, COc1cc(NC(=O)Cc2nn(C)c(=O)c3ccccc23)ccc1Cl 1.11, CCN(CC)CCCCCCNc1cc(OC)cc2c(C)ccnc12 1.45, C[C@H]1COC2(CCN(c3nc(=O)c4cc(C(F)(F)F)cc([N+](=O)[O-])c4s3)CC2)O1 1.08, Nc1ccc(C(=O)Nc2ccc(-c3nc4ccccc4o3)cc2)cc1 1.1, O=C(Nc1nc(-c2ccccn2)cs1)c1cncn1-c1ccccc1 1.1

Initial Tl+ fluorescence quench rate, active:
CS(=O)(=O)N1CCC(CCn2nc(Cc3cccc4ccccc34)c3c(N)ncnc32)CC1 1.95, c1ccc(Oc2ccc(-c3cc(C4CCOCC4)[nH]n3)cc2)cc1 3.48, O=S(=O)(c1ccc(Cl)cc1)N1CCN(C(=S)NCc2ccco2)CC1 1.54, Cc1ccc(NC(=O)C[C@@H]2COc3ccccc3O2)cc1Cl 2.24, COc1nc2ccc(Br)cc2cc1[C@@H](c1ccccc1)[C@@](O)(CCN(C)C)c1cccc2ccccc12 6.48, [H]/N=C(/N)Nc1ccc(-c2ccc(-c3ccc(N=C(N)N)c(Cl)c3)o2)cc1Cl 1.59, CN1CCC(NCc2cccc(-c3ccc(S(=O)(=O)NCc4ccccc4)cc3)c2)CC1 1.94, O=C(Nc1ccc(F)c(-c2nc3cc(-c4ccccc4)cnc3[nH]2)c1)N1CCCC1 1.72, Cc1nc(-c2ccccn2)nc(N(C)CCc2ccccc2)c1Cl 2.23, [H]/N=C(\Nc1ccc(Cl)cc1)Nc1nc(C)cc(NCCc2ccccc2)n1 3.21, CC(C)n1ncc2c(C(=O)NC[C@H](c3cccs3)N3CCOCC3)cc(-c3ccccc3)nc21 2.74, COC(=O)c1c(NC(=O)c2c(F)c(F)c(F)c(F)c2F)sc2c1CCCCC2 1.72, COc1ccc(Cl)cc1NC(=O)CN(C)C(=O)c1cnn(-c2ccccc2)n1 3.28, Cc1cnc(N2CCN[C@@H](Cc3ccccc3)C2)nc1Oc1ccc(-n2ccnc2)cc1 1.72
